{
  "source": "PubChem BioAssay (NCATS)",
  "note": "Unmarked numbers belong to inactive results. Calls follow the shape of the dose curve; as a rule, active = well fitted curve in the direction sought with a large enough effect; inconclusive = small, poorly fitted or top-dose-only effect, or another doubt; inactive = no such curve, though single readings can be large or run the other way.",
  "data": [
    {"biological_target": "Galactokinase (Homo sapiens) (UniProt P51570)", "sequence (P51570 whole entry, looked up)": "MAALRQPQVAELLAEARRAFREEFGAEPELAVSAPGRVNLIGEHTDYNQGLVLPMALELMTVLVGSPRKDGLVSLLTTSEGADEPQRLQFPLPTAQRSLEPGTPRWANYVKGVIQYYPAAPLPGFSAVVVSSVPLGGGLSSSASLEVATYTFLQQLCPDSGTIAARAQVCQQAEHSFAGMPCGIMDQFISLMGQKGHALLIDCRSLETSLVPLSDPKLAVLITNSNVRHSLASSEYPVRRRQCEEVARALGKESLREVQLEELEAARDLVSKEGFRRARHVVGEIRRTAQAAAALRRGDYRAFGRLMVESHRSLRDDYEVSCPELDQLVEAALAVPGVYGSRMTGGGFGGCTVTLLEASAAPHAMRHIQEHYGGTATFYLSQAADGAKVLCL", "experiment": "qHTS Validation Assay for Inhibitors of Human Galactokinase (GALK) (AID 493189); also: 0% is about no effect", "conditions": "purified human GALK enzyme activity, qHTS 7-point titration; series mostly up to 57.5 µM; activity change, negative = inhibition: at the top concentration", "source_text": "NIH Molecular Libraries Probe Production Centers Network [MLPCN]\nNIH Chemical Genomics Center [NCGC]\nAssay Submitter (PI): Kent Lai (University of Utah School of Medicine, 50 N Mario Capecchi Drive, Salt Lake City, UT 84132)\nInherited deficiency of galactose-1-phosphate uridyltransferase (GALT) can result in a potentially lethal disorder called Classic Galactosemia (OMIM 230400). Several lines of evidence indicate that an elevated level of galactose-1-phosphate (gal-1-p), the product of galactokinase (GALK), is a major, if not sole, pathogenic mechanism in patients with classic galactosemia. Therefore, finding inhibitors of GALK is a potential novel therapy for this inherent metabolic disease and is the long term goal of this project.\nGALK (provided by the assay submitter) was assayed using ATP and D-(+)-Galactose (Sigma-Aldrich cat# G0750) as substrates. Promega Kinase-Glo Plus (cat# V3774) technology was used to detect the residual ATP following kinetic reaction. Briefly, the Kinase-Glo Plus contains Ultra-Glo [2] luciferase and D-luciferin which generates a bioluminescence signal from the remaining ATP.\nNCGC Assay Protocol Summary:\nThree uL/well of ATP-buffer solution (35 uM ATP, 20mM HEPES pH8.0, 5 mM MgCl2, 60 mM NaCl, 1 mM DTT, 0.01% BSA final concentration) was dispensed into 1536-well, assay plates (Greiner, solid white medium-binding plates) with Aurora Discovery BioRAPTR Flying Reagent Dispenser (FRD; Beckton-Dickenson). Compound solution (23 nL) was transferred to the assay plate using the Kalypsys 1536-pin tool. One uL/well GALK-galactose solution (5 nM GALK, 100 uM galactose, 20 mM HEPES pH8.0, 5 mM MgCl2, 60 mM NaCl, 1 mM DTT, 0.01% BSA final concentration) was then added using the FRD yielding a total kinase reaction volume of 4 uL/ well. After 1 hour of room temperature incubation, 4 uL Kinase-Glo Plus reagent was added for a final assay volume of 8 uL/ well. Luminescence was detected with the ViewLux plate reader (Perkin Elmer, Waltham, MA) after 10 min incubation using a 1 sec exposure time and 2x binning.", "units": {"activity change, negative = inhibition": "%"}, "values": [
      {"smiles": "O=C(O)CNC(=O)C(CS)Cc1ccccc1", "note": "(stereo not given)", "activity change, negative = inhibition": -1.22},
      {"smiles": "CC(C)(C)NCC(O)COc1nsnc1N1CCOCC1", "note": "(stereo not given)", "activity change, negative = inhibition": -0.564},
      {"smiles": "O=C(O)CCCC[C@@H]1CCSS1", "activity change, negative = inhibition": -4.21},
      {"smiles": "COc1ccccc1N1CCN(CCCCNS(=O)(=O)c2cccc3c(N(C)C)cccc23)CC1", "activity change, negative = inhibition": 3.5},
      {"smiles": "Cc1cc(NC(=O)Nc2ccc3c(ccn3C)c2)sn1", "activity change, negative = inhibition": -3.61},
      {"smiles": "COc1cc2c(CCNC(C)=O)c[nH]c2cc1Cl", "activity change, negative = inhibition": 3.36},
      {"smiles": "Oc1cc(O)cc(/C=C/c2ccc(O)c(O)c2)c1", "activity change, negative = inhibition": 20.1},
      {"smiles": "O=C(O)CC1CCCc2ccccc2C1O", "note": "(stereo not given)", "activity change, negative = inhibition": 3.68},
      {"smiles": "CO/N=C(\\C(=O)N[C@@H]1C(=O)N2C(C(=O)O)=C(COC(C)=O)CS[C@H]12)c1csc(N)n1", "note": "(stereo in doubt)", "activity change, negative = inhibition": -2.3},
      {"smiles": "O=C1O/C(=C/Br)CCC1c1cccc2ccccc12", "note": "(stereo not given)", "activity change, negative = inhibition": -14.6},
      {"smiles": "O=C(Nc1cccc(C(=O)Nc2ccc(S(=O)(=O)O)c3cc(S(=O)(=O)O)cc(S(=O)(=O)O)c23)c1)Nc1cccc(C(=O)Nc2ccc(S(=O)(=O)O)c3cc(S(=O)(=O)O)cc(S(=O)(=O)O)c23)c1", "activity change, negative = inhibition": -4.73},
      {"smiles": "O=c1[nH]c2cc(C(F)(F)F)ccc2n1-c1cc(C(F)(F)F)ccc1O", "activity change, negative = inhibition": -0.751},
      {"smiles": "O=c1[nH]c2ccccc2n1CCCN1CCN(C(c2ccccc2)c2ccccc2)CC1", "activity change, negative = inhibition": -3.36},
      {"smiles": "COc1cc2nc(N3CCN(C(=O)OCc4ccccc4)C(C(=O)NC(C)(C)C)C3)nc(N)c2cc1OC", "note": "(stereo not given)", "activity change, negative = inhibition": -1.35},
      {"smiles": "c1ccc(-c2ccccn2)nc1", "activity change, negative = inhibition": 2.72},
      {"smiles": "CN[C@H](CC(C)C)C(=O)N[C@H]1C(=O)N[C@@H](CC(N)=O)C(=O)N[C@H]2C(=O)N[C@H]3C(=O)N[C@H](C(=O)N[C@H](C(=O)O)c4cc(O)cc(O)c4-c4cc3ccc4O)[C@H](O)c3ccc(c(Cl)c3)Oc3cc2cc(c3O[C@@H]2O[C@H](CO)[C@@H](O)[C@H](O)[C@H]2O[C@H]2C[C@](C)(N)[C@H](O)[C@H](C)O2)Oc2ccc(cc2Cl)[C@H]1O", "activity change, negative = inhibition": 3.82},
      {"smiles": "NC(N)=NC(=O)c1nc(Cl)c(N2CCCCCC2)nc1N", "activity change, negative = inhibition": 2.79},
      {"smiles": "C=C/C(C)=C/[C@@]1(C)SC(=O)C(C)=C1O", "activity change, negative = inhibition": -2.11},
      {"smiles": "O=C(/C=C/c1ccc(O)c(O)c1)OCCc1ccccc1", "activity change, negative = inhibition": -2.16},
      {"smiles": "N#C/C(=C\\c1ccc(O)c(O)c1)C(=O)NCc1ccccc1", "activity change, negative = inhibition": 0.767},
      {"smiles": "CCCCN1CCC(n2c(=O)[nH]c3ccccc32)CC1", "activity change, negative = inhibition": 4.68},
      {"smiles": "Cc1ccc(C(=O)O[C@H](C(=O)O)[C@@H](OC(=O)c2ccc(C)cc2)C(=O)O)cc1", "note": "(tested in a mixture with another compound)", "activity change, negative = inhibition": -3.22},
      {"smiles": "O=C(O)/C=C/C(O)c1ccc(Cl)cc1", "note": "(stereo not given)", "activity change, negative = inhibition": -2.81},
      {"smiles": "CCCCCCCC/C=C\\CCCCCCCC(=O)NCCO", "activity change, negative = inhibition": 0.483},
      {"smiles": "N#C/C(=C\\c1c[nH]c2ccccc12)C(=O)c1ccc(O)c(O)c1", "activity change, negative = inhibition": -25.1},
      {"smiles": "COC(=O)c1c(C)[nH]c(C)c1C(=O)c1ccccc1Cc1ccccc1", "activity change, negative = inhibition": 3.73},
      {"smiles": "CC(=O)N[C@H](C(=O)O)C(C)(C)SN=O", "activity change, negative = inhibition": -0.961},
      {"smiles": "NCCCCC(=O)O", "activity change, negative = inhibition": -2.67},
      {"smiles": "COc1cccc(C(=O)NCCN2CCN(c3ccc(Cl)cc3)CC2)c1", "activity change, negative = inhibition": 3.26},
      {"smiles": "CN1CCC[C@H]1c1cccnc1", "activity change, negative = inhibition": -3.2},
      {"smiles": "CC[C@@H](C)[C@H]1O[C@]2(CC[C@@H]1C)C[C@@H]1C[C@@H](C/C=C(\\C)[C@@H](O[C@H]3C[C@H](OC)[C@@H](O[C@H]4C[C@H](OC)[C@@H](O)[C@H](C)O4)[C@H](C)O3)[C@@H](C)/C=C/C=C3\\CO[C@@H]4[C@H](O)C(C)=C[C@@H](C(=O)O1)[C@]34O)O2", "activity change, negative = inhibition": 1.36},
      {"smiles": "COc1cc(C(O)CO)ccc1OS(=O)(=O)O", "note": "(stereo not given)", "activity change, negative = inhibition": -1.26},
      {"smiles": "COc1ccc(/C=C/C(=O)Nc2ccccc2C(=O)O)cc1OC", "activity change, negative = inhibition": -0.374},
      {"smiles": "Oc1cc2c(cc1O)CN(C(=S)NCCc1ccc(Cl)cc1)CCC2", "activity change, negative = inhibition": 3.36},
      {"smiles": "N[C@@H](CC(=O)O)C(=O)O", "activity change, negative = inhibition": -2.41},
      {"smiles": "Cn1c(=O)c2[nH]c(-c3ccccc3)nc2n(C)c1=O", "activity change, negative = inhibition": -3.71},
      {"smiles": "Cn1cc(C2=C(c3ccc(Cl)cc3Cl)C(=O)NC2=O)c2ccccc21", "activity change, negative = inhibition": 3.11},
      {"smiles": "Clc1ccc(N2CCN(Cc3c[nH]c4ncccc34)CC2)cc1", "activity change, negative = inhibition": 4.08},
      {"smiles": "Oc1ccc(C2CNCc3sccc32)cc1O", "note": "(stereo not given)", "activity change, negative = inhibition": 3.61},
      {"smiles": "CC1CN(S(=O)(=O)c2cccc3cnccc23)CCN1", "note": "(stereo not given)", "activity change, negative = inhibition": -5.33}
    ]}
  ]
}
